TDP1 inh = qHTS Assay for Inhibitors of Tyrosyl-DNA Phosphodiesterase (TDP1) | Tyrosyl-DNA phosphodiesterase 1 (Homo sapiens), Q9NUW8 | recombinant TDP1, AlphaScreen DNA substrate cleavage | Potency, µM (titrated, usually from 130 µM), inactives show top-dose activity change, negative = inhibition, most hits filed as inhibitors | actives 0.28% (n = 350,000); further: nearly all actives have a fitted effect of over 40% in size
Target sequence (Q9NUW8 whole entry, looked up): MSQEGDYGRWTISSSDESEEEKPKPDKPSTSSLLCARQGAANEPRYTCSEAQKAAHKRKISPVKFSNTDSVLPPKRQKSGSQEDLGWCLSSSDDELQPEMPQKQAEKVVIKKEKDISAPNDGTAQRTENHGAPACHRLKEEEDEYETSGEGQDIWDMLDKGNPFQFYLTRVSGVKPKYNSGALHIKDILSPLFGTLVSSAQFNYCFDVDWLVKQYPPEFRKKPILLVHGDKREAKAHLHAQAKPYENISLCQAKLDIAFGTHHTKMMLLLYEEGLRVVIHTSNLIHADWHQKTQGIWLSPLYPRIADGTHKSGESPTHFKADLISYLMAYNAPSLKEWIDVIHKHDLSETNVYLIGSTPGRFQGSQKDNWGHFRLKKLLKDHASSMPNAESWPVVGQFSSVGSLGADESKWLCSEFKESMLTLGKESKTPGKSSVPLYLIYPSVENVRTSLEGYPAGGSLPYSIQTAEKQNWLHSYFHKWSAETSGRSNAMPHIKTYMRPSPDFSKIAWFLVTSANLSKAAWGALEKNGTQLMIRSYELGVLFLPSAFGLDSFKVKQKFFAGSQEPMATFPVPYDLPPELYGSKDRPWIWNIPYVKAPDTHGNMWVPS
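Signal: AlphaScreen proximity between streptavidin donor and anti-FITC acceptor beads on intact substrate. Reaction: Tdp1 1 nM, substrate 15 nM final, 5 min RT after 15 min compound preincubation.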
RECQ1 inh-1 = qHTS Assay for Inhibitors of RecQ-Like Dna Helicase 1 (RECQ1); ATP-dependent DNA helicase Q1 (Homo sapiens), P46063; RECQ1 DNA unwinding, red fluorescence kinetic read; Potency, µM (doses to about 57.3 µM), without a hit: at the highest dose activity, negative = inhibition, hits mostly inhibitors; actives 0.54% (n = 240,000); AID 2549, 2010;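 further: plate controls were vehicle for no effect and no enzyme for full effect; nearly all actives have a fitted effect of over 30% in size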
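50 nM RECQ1T1 preincubated 15 min with compound in Tris pH 8.0 buffer with MgCl2, DTT, Tween-20 and 2.5 ug/ml poly(dI-dC); started with 200 nM TAMRA/BHQ-2 forked duplex and 2 mM ATP. Unwinding read as fluorescence (525/598 nm), two reads 2 h apart.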
APEX1 inh = qHTS Assay for Inhibitors of the Human Apurinic/apyrimidinic Endonuclease 1 (APE1) | DNA repair nuclease/redox regulator APEX1 (Homo sapiens), P27695 | recombinant APE1, TAMRA/BHQ-2 abasic DNA cleavage fluorescence | Potency, µM (doses to about 65.8 µM), without a hit: top-dose activity change, negative = inhibition, usual class: inhibitors | actives 0.35% (n = 350,000);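 further: plate controls were vehicle for no effect and reference inhibitor for full effect; nearly all actives have a fitted effect of over 55% in size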
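Kinetic fluorescence read (525 ex/598 em nm, three reads 60 s apart) of AP-site incision; signal = third minus first read. Enzyme 0.75 nM, dual-labelled THF duplex 50 nM, compound preincubation 15 min RT.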
L3MBTL1 inh = qHTS Assay for the Inhibitors of L3MBTL1. Lethal(3)malignant brain tumor-like protein 1 (Homo sapiens), Q9Y468. Potency, µM (series often up to 57.1 µM), for the others: top-dose activity, negative = inhibition, hits mostly inhibitors. AlphaScreen L3MBTL1–H3K9me1 peptide binding. AID 485360, 2010. actives 0.66% (n = 230,000); further: nearly all actives have a fitted effect of over 60% in size
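L3MBTL1 50 nM + b-AHA-H3(1-15)K9me1 75 nM, 30 min RT; compound added, 30 min RT; streptavidin donor/Ni-chelate acceptor beads 10 ug/mL each final, 30 min RT dark; AlphaScreen read.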
BLM inh-1 = qHTS Assay for Inhibitors of Bloom's syndrome helicase (BLM); Potency, µM (series often up to 56.1 µM), inactives show at the top dose activity change, negative = inhibition, actives largely listed as inhibitors; AID 2528, 2010; RecQ-like DNA helicase BLM (Homo sapiens), P54132; recombinant BLM DNA unwinding, fluorescence dequenching; actives 0.2% (n = 350,000);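 further: plate controls were vehicle for no effect and no enzyme for full effect; nearly all actives have a fitted effect of over 35% in size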
KDM4E inh = qHTS Assay for Inhibitors of Human Jumonji Domain Containing 2E (JMJD2E); JMJD2E catalytic domain, FDH-coupled NADH fluorescence (FDH is formaldehyde dehydrogenase); Potency, µM (top dose mostly 57.1 µM), for inactives: top-dose activity change, negative = inhibition, usual class: inhibitors; Lysine-specific demethylase 4E (Homo sapiens), B2RXH2; actives 1.6% (n = 230,000); active means well fitted inhibition curve with a large enough effect, not every such curve was filed as active; inconclusive means small, poorly fitted or top-dose-only effect, or another doubt; inactive means no such curve, though single readings can be large or run the other way;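 further: 0% = wells with enzyme and -100% = buffer wells without enzyme; nearly all actives have a fitted effect of over 50% in size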
BLM inh-2 = qHTS Confirmation Assay for Inhibitors of Bloom's syndrome helicase (BLM) | AID 2585, 2010 | Potency, µM, for the others: max response, negative = inhibition, usual class: inhibitors | shares compounds with BLM inh-1 | actives 40% (n = 220) | BLM DNA unwinding, fluorescence quenching, biochemical;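 further: strand separation dequenches TAMRA so unwinding raises red fluorescence; series mostly up to about 69 µM; nearly all actives have a fitted effect of over 45% in size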
RECQ1 conf = Confirmation qHTS Assay for Inhibitors of RecQ-Like Dna Helicase 1 (RECQ1); shares compounds with RECQ1 inh-1; RECQ1 helicase DNA unwinding, fluorescence; Potency, µM (titrated, usually from 229 µM), without a hit: at the top dose activity change, negative = inhibition, most hits filed as inhibitors; actives 28% (n = 610); further: nearly all actives have a fitted effect of over 45% in size
RECQ1 ADP FP = Counterscreen for RECQ1 Inhibitors: ADP Fluorescence Polarization Displacement Assay. ADP fluorescence polarization displacement counterscreen. actives 27% (n = 530). AID 2711, 2010. shares compounds with RECQ1 inh-1. Potency, µM (titrated, usually from 228 µM), for the others: at the top dose activity change, negative = inhibition, actives largely listed as inhibitors; further: nearly all actives have a fitted effect of over 45% in size
RECQ1 inh-2 = Confirmation qHTS Assay for Inhibitors of RecQ-Like Dna Helicase 1 (RECQ1) - Round 2 Cherry Picks; actives 15% (n = 1,100); Potency, µM (doses to about 119 µM), for the others: at the top dose activity, negative = inhibition, hits mostly inhibitors; shares compounds with RECQ1 inh-1; recombinant RECQ1 DNA unwinding, red fluorescence; further: nearly all actives have a fitted effect of over 50% in size
Active calls of the source: *; i = inactive; ? = inconclusive; / = not tested or not shown; ! = a repeat was not active; [ ] = another dose, or the depositor's remark. The sample as a whole holds a higher share of hits than the screen did. Unless noted, the call rests on the fitted dose curve; in most records, active means well fitted curve in the direction sought with a large enough effect; inconclusive means small, poorly fitted or top-dose-only effect, or another doubt; inactive means no such curve, though single readings can be large; an effect the other way counts as inactive or inconclusive. Unless noted, on the % scale 0 is the no-effect control and ±100 the full control effect; potency means the concentration at half of the fitted maximal effect.

SMILES	TDP1 inh	RECQ1 inh-1	APEX1 inh	L3MBTL1 inh	BLM inh-1	KDM4E inh	RECQ1 inh-2	others
CC(=O)C1CCC2C3CCC4=CC(=O)CC[C@@]4(C)C3CC[C@]12C (stereo not given in full)	13%[56.1 µM]	i	-3%	/	-5%	-7%	/
COC(=O)/C(C)=C\CC12OC(C)(C)C3CC(C=C4C(=O)c5c(OC)c6c(c(CC=C(C)C)c5OC431)OC(C)(CCC=C(C)C)C=C6)C2=O (stereo not given)	20%[56.1 µM]	-1%	-1%	/	-10%	?	/
NC(=O)CNC(=O)[C@H](Cc1ccccc1)NC(=O)[C@H](CCCN=C(N)N)NC(=O)[C@@H](N)Cc1ccc(O)cc1	4%	16%	-8%	/	/	/	/
FC1(F)C(F)(F)C(F)(F)C2(F)C(F)(F)C(F)(F)C(F)(F)C(F)(F)C2(F)C1(F)F (stereo not given)	21%	/	/	/	2%	/	/
CCCCCn1c(NC(=O)c2ccco2)c(C(=O)OCC)c2nc3ccccc3nc21	3%	6%	-1%	9%	-16%	?	/
O=[N+]([O-])c1cccc(CN2CC=C(c3ccc(F)cc3)CC2)c1	/	/	-3%	0%	-5%	/	/
CCCCNC(=O)Oc1c(Br)cc2sc(=O)oc2c1Br	/	11µM*	?	/	-9%	?	/	RECQ1 conf=5%[114 µM];RECQ1 ADP FP=12%[91.9 µM]
COc1cc2c(cc1OC)C(c1c(O)n(CCc3ccccc3)c(=S)[nH]c1=O)NCC2 (stereo not given)	3%	?	0%	/	-6%	?	?
CCCOc1ccc(N2C(=O)CC(N3CC=C(c4ccccc4)CC3)C2=O)cc1 (stereo not given)	3%	-1%	3%	-12%[11.4 µM]	-8%	-9%	/
CNc1ccc2oc(C[C@@H]3OC4(CC[C@@H]3C)O[C@H]([C@@H](C)C(=O)c3ccc[nH]3)[C@H](C)C[C@H]4C)nc2c1C(=O)O (stereo not given in full)	24%	?	?	/	/	/	9%
COc1cc(O)c(C(=O)O)c(-c2cc(O)c(O)cc2C)c1	/	?	20µM*	/	4%	14µM*	?
O=C1C=CC(=O)C(Cl)=C1	/	20µM*	28µM*	/	-16%	/	/	RECQ1 conf=?;RECQ1 ADP FP=16µM*
COc1ccc2c3c1O[C@H]1[C@@H](O)C=C[C@H]4[C@@H](C2)NCC[C@@]341	/	/	-3%	/	/	/	/
COc1cccc(CNC(=O)CSc2ccc(-c3ccco3)nn2)c1	/	?	?	/	-20%	?	-14%
C(=C\c1ccccc1)/CN1CCN(CCOC(c2ccccc2)c2ccccc2)CC1	21%	3%	-5%	/	/	/	/
CCCCNC(=O)c1c(N)n(CCCOC)c2nc3ccccc3nc12	/	?	-10%	/	?	?	-11%
Cc1ccc(S(=O)(=O)Oc2ccccc2C=C2C(=O)N(C)C(=O)N(C)C2=O)cc1	-5%	/	-7%	/	0%	/	/
CCOc1ccc(-c2nc3ccc(-c4nc5ccc(N6CCN(C)CC6)cc5[nH]4)cc3[nH]2)cc1	27%	13µM*	13%	/	?	/	5.6µM*!
Clc1c(Cl)c(Cl)c(Cl)c(Cl)c1Cl	3%	-2%	-1%	/	-2%	/	/
[Hg+][c]1ccccc1	11%	/	/	/	3%	/	/
COCCNC(=O)c1c(N)n(CCC(C)C)c2nc3ccccc3nc12	-13%	-9%	0%	/	?	?	/
CCCCC/C=C\C/C=C\C/C=C\C/C=C\CCCC(=O)NCc1ccoc1	?	11µM*	?	/	?	/	?
C[C@]12CC[C@@H]3c4ccc(OC(=O)N(CCCl)CCCl)cc4CC[C@H]3[C@@H]1CC[C@@H]2O	/	/	/	/	14µM*	/	/	BLM inh-2=30µM*;RECQ1 conf=?
O=C1CC(N2CC=C(c3ccccc3)CC2)C(=O)N1c1ccc(F)cc1 (stereo not given)	8%	28µM*	-6%	-9%	-7%	?	-24%
COc1cc(NS(=O)(=O)c2ccc(NC(=S)NC(=O)CC(C)C)cc2)nc(OC)n1	-2%	1%	?	7%	-6%	2%	/
SMILES	TDP1 inh	RECQ1 inh-1	APEX1 inh	L3MBTL1 inh	BLM inh-1	KDM4E inh	RECQ1 inh-2	others
CCC#N	12%	-6%	1%	/	/	/	/
Nc1ccc(Cl)cc1C(=O)c1ccccc1	0%	i	?	/	-6%	-1%	/
CNc1ccc2oc(C[C@H]3O[C@@]4(CC[C@H]3C)O[C@H]([C@H](C)C(=O)c3ccc[nH]3)[C@H](C)C[C@H]4C)nc2c1C(=O)O	17%	?	-6%	/	-27%	?	-11%
Cc1ccc(-n2c(C)cc(/C=C3/C(=O)NC(=O)N(Cc4ccco4)C3=O)c2C)cc1	-3%	?	?	?	-15%	-9%	/
CC(Oc1ccc(Cl)cc1Cl)C(=O)Nc1ccc(S(=O)(=O)Nc2cnc3ccccc3n2)cc1 (stereo not given)	7%	18µM*	-10%	-24%	-23%	?	?	RECQ1 conf=-9%[114 µM];RECQ1 ADP FP=9%[91.9 µM]
O=c1[nH]c(=S)n(CCC2=CCCCC2)c(O)c1C=NCCCn1ccnc1	9%	?	16%	/	-8%	8%	-19%
O=C1NC(=O)N(c2ccccc2F)C(=O)/C1=C/c1ccc(Oc2ccc([N+](=O)[O-])cn2)cc1	-8%	-4%	?	/	-4%	?	/
CC(C)CCNC(=O)c1c(N)n(Cc2ccc3c(c2)OCO3)c2nc3ccccc3nc12	1%	?	5%	/	-27%	?	-18%
Nc1ccc(Cl)cc1C(=O)c1ccccc1Cl	-2%	25µM*	-3%	9%	-9%	3%	-20%
